In PubChem BioAssay AID1159580 (chemical genetic matrix, 2015):
Screen size: about 5,500 compounds; about 2,000 (36%) were called active. Roughly 18% stayed inconclusive and do not appear here. Cut-off read from the data, not from the text of the source: active = normalized growth mostly below about 0.91 (no sharp cut-off); inconclusive = no clear call, values can overlap the other calls; inactive = mostly above about 0.92. The list shows a part of the results.

Assay: chemical genetic growth profiling, strain panel (AID 1159580);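 note: tested at 20 µM; growth read once vehicle control cultures reached saturation at 30 °C; 1 = growth at the plate median or of vehicle wells; lower values mean less growth of the strain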
Settings: S. cerevisiae deletion strains, growth OD
[1] = locus YDL101C, strain DUN1, hits give low values
[2] = locus YHR030C, strain SLT2, hits give low values

Measured: normalized growth

CCCCc1ccc(N=CNO)c(C)c1
inactive: locus YAR019C, strain CDC15, hits give low values 0.985 | locus YBL105C, strain PKC1, hits give low values 1.01 | locus YBR135W, strain CKS1, hits give low values 0.983 | locus YBR136W, strain MEC1, hits give low values 0.976 | locus YBR160W, strain CDC28, hits give low values 0.996 | locus YDL017W, strain CDC7, hits give low values 0.997 | locus YDL028C, strain MPS1, hits give low values 0.974 | [1] 0.914 | locus YDL108W, strain KIN28, hits give low values 0.974 | locus YDL132W, strain cdc53, hits give low values 0.977 | locus YDR052C, strain DBF4, hits give low values 0.995 | locus YDR054C, strain cdc34, hits give low values 0.967 | locus YDR226W, strain ADK1, hits give low values 0.986 | locus YFL009W, strain cdc4, hits give low values 0.986 | locus YFL029C, strain CAK1, hits give low values 0.977 | locus YFR003C, strain YPI1, hits give low values 0.99 | locus YFR028C, strain CDC14, hits give low values 0.967 | locus YGR092W, strain DBF2, hits give low values 0.575 | locus YIL147C, strain SLN1, hits give low values 0.985 | locus YJL128C, strain PBS2, hits give low values 0.982 | locus YJR016C, strain ILV3, hits give low values 0.996 | locus YKL193C, strain SDS22, hits give low values 0.978 | locus YMR001C, strain CDC5, hits give low values 0.982 | locus YMR277W, strain FCP1, hits give low values 0.977 | locus YNL006W, strain LST8, hits give low values 1 | locus YNL161W, strain CBK1, hits give low values 0.992 | locus YNL207W, strain RIO2, hits give low values 0.968 | locus YNL222W, strain SSU72, hits give low values 0.985 | locus YOL078W, strain AVO1, hits give low values 0.948 | locus YOR329C, strain SCD5, hits give low values 0.993 | locus YPL209C, strain IPL1, hits give low values 0.993 | locus YPR025C, strain CCL1, hits give low values 0.993 | locus YPR106W, strain ISR1, hits give low values 0.989 | locus YPR111W, strain DBF20, hits give low values 0.995 | strain NNK1, hits give low values 0.974 | strain TSCII, hits give low values 0.964
active: locus YDL214C, strain PRR2, hits give low values 0.427 | locus YDR477W, strain SNF1, hits give low values 0.463 | locus YER123W, strain YCK3, hits give low values 0.242 | locus YER133W, strain GLC7, hits give low values 0.41 | locus YFR019W, strain FAB1, hits give low values 0.255 | locus YGR040W, strain KSS1, hits give low values 0.485 | locus YGR052W, strain FMP48, hits give low values 0.246 | [2] 0.225 | locus YHR079C, strain IRE1, hits give low values 0.146 | locus YHR082C, strain KSP1, hits give low values 0.362 | locus YHR205W, strain SCH9, hits give low values 0.475 | locus YJL095W, strain BCK1, hits give low values 0.178 | locus YJL157C, strain FAR1, hits give low values 0.45 | locus YJR066W, strain TOR1 (second series), hits give low values 0.181 | locus YJR066W, strain TOR1, hits give low values 0.236 | locus YKL048C, strain ELM1, hits give low values 0.604 | locus YKL067W, strain YNK1, hits give low values 0.48 | locus YKL101W, strain HSL1, hits give low values 0.488 | locus YKL203C, strain TOR2, hits give low values 0.391 | locus YLR113W, strain HOG1, hits give low values 0.259 | locus YLR133W, strain CKI1, hits give low values 0.558 | locus YLR403W, strain SFP1, hits give low values 0.465 | locus YML070W, strain DAK1, hits give low values 0.321 | locus YMR205C, strain PFK2 (second series), hits give low values 0.558 | locus YNL020C, strain ARK1, hits give low values 0.529 | locus YNL183C, strain NPR1, hits give low values 0.229 | locus YNL307C, strain MCK1 (second series), hits give low values 0.452 | locus YOL136C, strain PFK27, hits give low values 0.358 | locus YOR061W, strain CKA2, hits give low values 0.528 | locus YOR119C, strain RIO1, hits give low values 0.332 | locus YOR231W, strain MKK1, hits give low values 0.281 | locus YPL031C, strain PHO85, hits give low values 0.444 | locus YPL153C, strain RAD53, hits give low values 0.369 | locus YPL204W, strain HRR25, hits give low values 0.418 | locus YPL256C, strain CLN2, hits give low values 0.267

Cc1cc(N=CNO)c2ccccc2n1
inactive: locus YAL013W, strain DEP1, hits give low values 1 | locus YBR229C, strain ROT2, hits give low values 0.994 | locus YCL061C, strain MRC1, hits give low values 0.976 | [1] 0.966 | locus YDL134C, strain PPH21, hits give low values 0.997 | locus YDR150W, strain NUM1, hits give low values 0.938 | locus YEL061C, strain CIN8, hits give low values 0.999 | locus YGR078C, strain PAC10, hits give low values 0.981 | locus YGR229C, strain SMI1, hits give low values 1.01 | [2] 0.869 | locus YHR087W, strain rtc3, hits give low values 1.04 | locus YJR043C, strain POL32, hits give low values 0.959 | locus YJR075W, strain HOC1, hits give low values 1 | locus YKL190W, strain CNB1, hits give low values 0.997 | locus YLR039C, strain RIC1, hits give low values 0.959 | locus YLR058C, strain SHM2 (second series), hits give low values 0.989 | locus YLR085C, strain ARP6, hits give low values 0.932 | locus YLR262C, strain YPT6, hits give low values 0.988 | locus YML094W, strain GIM5, hits give low values 1.01 | locus YMR219W, strain ESC1, hits give low values 1 | locus YMR263W, strain SAP30, hits give low values 0.994 | locus YMR307W, strain GAS1, hits give low values 1.19 | locus YNL128W, strain TEP1, hits give low values 0.966 | locus YNL153C, strain GIM3, hits give low values 0.987 | locus YNL298W, strain CLA4 (second series), hits give low values 0.919 | locus YNL322C, strain KRE1, hits give low values 0.962 | locus YNR030W, strain Alg12, hits give low values 0.982 | locus YPL055C, strain LGE1, hits give low values 1.04 | locus YPL241C, strain CIN2, hits give low values 0.966 | locus YPR135W, strain CTF4, hits give low values 0.955
